The source made the active and inactive calls. Rule for the calls: active = hit-call score of the fitted dose curve at least 0.9, where 1 is the maximum; inactive = score below 0.9.
target: human LYN Proto-Oncogene, Src family Tyrosine Kinase (LynB), LYN (gene 4067) (UniProt P07948); test: NVS_ENZ_hLynB: NovaScreen (NVS) Enzymatic Assay for human LYN Proto-Oncogene, Src family Tyrosine Kinase (LynB)
Experimental: NVS_ENZ_hLynB is a biochemical, single-readout assay that uses extracted gene-proteins in a cell-free assay. Measurements were taken 1 hour after chemical dosing in a 384-well plate.NVS_ENZ_hLynB is one of one assay component(s) measured or calculated from the NVS_ENZ_hLynB assay. It is designed to make measurements of enzyme activity, a form of enzyme reporter, as detected with fluorescence intensity signals by Fluorescence and electrophoretic mobility shift technology.Data from the assay component NVS_ENZ_hLynB was analyzed into 1 assay endpoint. This assay endpoint, NVS_ENZ_hLynB, was analyzed in the positive analysis fitting direction relative to DMSO as the negative control and baseline of activity. Using a type of enzyme reporter, loss-of-signal activity can be used to understand changes in the enzymatic activity as they relate to the gene LYN. Furthermore, this assay endpoint can be referred to as a primary readout, because this assay has produced multiple assay endpoints where this one serves a enzymatic activity function. To generalize the intended target to other relatable targets, this assay endpoint is annotated to the kinase intended target family, where the subfamily is non-receptor tyrosine kinase. […]

human LYN Proto-Oncogene, Src family Tyrosine Kinase (LynB), LYN (gene 4067), sequence (P07948 whole entry, looked up): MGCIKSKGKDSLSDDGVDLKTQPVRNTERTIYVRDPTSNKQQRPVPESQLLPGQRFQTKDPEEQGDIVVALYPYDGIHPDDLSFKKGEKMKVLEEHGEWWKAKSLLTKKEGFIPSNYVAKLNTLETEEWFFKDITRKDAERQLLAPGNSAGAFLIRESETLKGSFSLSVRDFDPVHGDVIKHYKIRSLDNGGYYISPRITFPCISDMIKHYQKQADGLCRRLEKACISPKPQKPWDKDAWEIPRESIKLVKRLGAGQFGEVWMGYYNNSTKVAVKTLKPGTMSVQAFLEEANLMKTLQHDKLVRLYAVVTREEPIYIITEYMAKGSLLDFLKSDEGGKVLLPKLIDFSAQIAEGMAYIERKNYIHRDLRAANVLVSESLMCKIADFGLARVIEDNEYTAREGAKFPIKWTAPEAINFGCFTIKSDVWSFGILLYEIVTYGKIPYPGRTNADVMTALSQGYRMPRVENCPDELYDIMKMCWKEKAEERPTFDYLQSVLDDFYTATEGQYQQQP

Structure (SMILES) | outcome
CCOCN(C(=O)CCl)c1c(C)cccc1CC | inactive
